Among the data in PubChem BioAssay (NCI) are growth inhibition values, retold here.

This is part of a sample that, as a whole, favours compounds with a hit. Of some 79,000 tested, about 15% had one in any assay. A number with no mark means an inactive call. Calls of active or inactive are those of the source. No stated cut-off is given here; in the data, active means growth inhibition above about 70%; inactive means the rest.

Assay [1] can be described thus: NCI Yeast Anticancer Drug Screen. Data for the rad50 strain (AID 155).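 Further: 0% = growth of vehicle-only cultures of the same strain.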 The conditions noted are these: S. cerevisiae rad50 strain growth inhibition, stronger effect = higher value. Put shortly: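 Growth of the mutant yeast was measured after compound exposure and referenced to vehicle-treated cultures.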
A short description of assay [2]: NCI Yeast Anticancer Drug Screen. Data for the mec2-1 strain (AID 157). The conditions noted are these: S. cerevisiae mec2-1 strain, stronger effect = higher value. The procedure, abridged: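 Using mec2-1 yeast: add compound, measure growth, express inhibition versus vehicle-treated cultures.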
Assay [3] is described as follows: NCI Yeast Anticancer Drug Screen. Data for the sgs1 mgt1 strain (AID 161).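 Further: 0% = growth of cultures given vehicle only.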 Particulars: S. cerevisiae sgs1 mgt1 strain, stronger effect = higher value. Put shortly: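 Growth of a repair-deficient yeast mutant was monitored after compound treatment and expressed as inhibition relative to vehicle-treated cultures.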
Assay [4] can be described thus: NCI Yeast Anticancer Drug Screen. Data for the cln2 rad14 strain (AID 165).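 Further: 0% = growth equal to vehicle treated cultures.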 Particulars: S. cerevisiae cln2 rad14 strain, stronger effect = higher value. The procedure, abridged:
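Yeast strain cln2 rad14, bearing defects in cell cycle control and DNA repair, serves as the test system; values reflect growth inhibition compared with vehicle.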

Assay [5] is described as follows: NCI Yeast Anticancer Drug Screen. Data for the bub3 strain (AID 167). The conditions noted are these: S. cerevisiae bub3 mutant strain, stronger effect = higher value. The procedure, abridged: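 Whole-cell yeast assay. The mutant strain was incubated with compounds, and growth inhibition was determined by comparison with vehicle-treated cells.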
Assay [6] can be described thus: NCI Yeast Anticancer Drug Screen. Data for the mlh1 rad18 strain (AID 175). The conditions noted are these: S. cerevisiae mlh1 rad18 strain growth inhibition, stronger effect = higher value. The procedure, abridged:
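Steps: expose repair-defective yeast to compound; measure growth; express inhibition against vehicle-treated controls.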

[7] abbreviates: at 5.0 µM (retest, dose inferred, filed as 0.5).
Setting [8] is: at 50.0 µM (retest, dose inferred, filed as 5.0).

Regarding `COc1ccc(Cc2c(-c3ccc(C)cc3)n[nH]c(=O)c2C2C(=O)N(c3ccccc3)N=C2c2ccccc2)cc1` (configuration not stated), the growth inhibition in assay [1] (setting [7]) is 98% (active); in assay [1] (setting [8]), 95% (active); in assay [1] (at 50.0 µM), 97% (active); in assay [2] (setting [7]), 99% (active); in assay [2] (setting [8]) it was 96% (active); in assay [2] (at 50.0 µM), 95.3% (active). The growth inhibition in assay [3] (setting [7]) was 97% (active); in assay [3] (setting [8]), 97% (active); in assay [3] (at 50.0 µM), 98.2% (active); in assay [4] (setting [7]), 98% (active); in assay [4] (setting [8]) it was 97% (active); in assay [4] (at 50.0 µM), 96% (active). In addition, the growth inhibition was 63% in assay [5] (setting [7]); 96% (active) in assay [5] (setting [8]); 97.5% (active) in assay [5] (at 50.0 µM); 47% in assay [6] (setting [7]); 94% (active) in assay [6] (setting [8]); 96% (active) in assay [6] (at 50.0 µM).
With `O=C(O)Cc1c(-c2noc(-c3ccccc3)c2CC(=O)O)noc1-c1ccccc1`, the growth inhibition in assay [1] (setting [7]) is -10%; in assay [1] (setting [8]) it was -3%; in assay [1] (at 50.0 µM), 28.5%; in assay [2] (setting [7]), 8%; in assay [2] (setting [8]), -2%; in assay [2] (at 50.0 µM) it was 46.8%. Besides, the growth inhibition in assay [3] (setting [7]) is -16%; in assay [3] (setting [8]) it was -8%; in assay [3] (at 50.0 µM), 26.6%; in assay [4] (setting [7]), 1%; in assay [4] (setting [8]), -10%; in assay [4] (at 50.0 µM) it was 58.4%. Besides, the growth inhibition in assay [5] (setting [7]) was -7%; in assay [5] (setting [8]) it was 0%; in assay [5] (at 50.0 µM), 97.1% (active); in assay [6] (setting [7]), 4%; in assay [6] (setting [8]), -9%; in assay [6] (at 50.0 µM), 40.1%.
As to `CCC(/C=C/C(C)C1CCC2C3CC=C4C/C(=N/NC(N)=O)CCC4(C)C3CCC12C)C(C)C` (configuration not stated), the growth inhibition was -7% in assay [1] (setting [7]); 6% in assay [1] (setting [8]); 9.95% in assay [1] (at 50.0 µM); -3% in assay [2] (setting [7]); 2% in assay [2] (setting [8]); 9.3% in assay [2] (at 50.0 µM). The growth inhibition in assay [3] (setting [7]) is -3%; in assay [3] (setting [8]), -5%; in assay [3] (at 50.0 µM), 50.9%; in assay [4] (setting [7]), -7%; in assay [4] (setting [8]) it was -9%; in assay [4] (at 50.0 µM) it was -1.15%. For the same compound, the growth inhibition was -3% in assay [5] (setting [7]); 2% in assay [5] (setting [8]); 24.1% in assay [5] (at 50.0 µM); -3% in assay [6] (setting [7]); 5% in assay [6] (setting [8]); 28.9% in assay [6] (at 50.0 µM).
With `COc1cc2c(cc1OC)C(=O)C(C)(c1ccccc1)NC2` (configuration not stated), the growth inhibition was 20% in assay [1] (setting [7]); 2% in assay [1] (setting [8]); 91.9% (active) in assay [1] (at 50.0 µM); 9% in assay [2] (setting [7]); 42% in assay [2] (setting [8]); 98.8% (active) in assay [2] (at 50.0 µM). The growth inhibition in assay [3] (setting [7]) was 3%; in assay [3] (setting [8]), -1%; in assay [3] (at 50.0 µM) it was 92.4% (active); in assay [4] (setting [7]), 10%; in assay [4] (setting [8]), 56%; in assay [4] (at 50.0 µM), 99.5% (active). Besides, the growth inhibition in assay [5] (setting [7]) is 2%; in assay [5] (setting [8]), 31%; in assay [5] (at 50.0 µM), 97.3% (active); in assay [6] (setting [7]) it was 4%; in assay [6] (setting [8]) it was -3%; in assay [6] (at 50.0 µM) it was 97.8% (active).
`CC(C)(Br)C(Br)C(=O)C(Br)C(C)(C)Br` (configuration not stated): the growth inhibition is -1% in assay [1] (setting [7]); 8% in assay [1] (setting [8]); 52.2% in assay [1] (at 50.0 µM); -2% in assay [2] (setting [7]); 26% in assay [2] (setting [8]); 48.6% in assay [2] (at 50.0 µM). The growth inhibition is -4% in assay [3] (setting [7]); 31% in assay [3] (setting [8]); 63.6% in assay [3] (at 50.0 µM); -2% in assay [4] (setting [7]); 15% in assay [4] (setting [8]); -7.9% in assay [4] (at 50.0 µM). The growth inhibition in assay [5] (setting [7]) is -2%; in assay [5] (setting [8]), 40%; in assay [5] (at 50.0 µM), 19.6%; in assay [6] (setting [7]) it was -1%; in assay [6] (setting [8]), 31%; in assay [6] (at 50.0 µM), 69%.
`Oc1c(C(Nc2ccccn2)c2ccccc2)ccc2cccnc12` (configuration not stated): the growth inhibition was 8% in assay [1] (setting [7]); 97% (active) in assay [1] (setting [8]); 94.6% (active) in assay [1] (at 50.0 µM); 19% in assay [2] (setting [7]); 97% (active) in assay [2] (setting [8]); 94.3% (active) in assay [2] (at 50.0 µM). Besides, the growth inhibition was -4% in assay [3] (setting [7]); 96% (active) in assay [3] (setting [8]); 95.5% (active) in assay [3] (at 50.0 µM); -11% in assay [4] (setting [7]); 94% (active) in assay [4] (setting [8]); 93% (active) in assay [4] (at 50.0 µM). For the same compound, the growth inhibition is -9% in assay [5] (setting [7]); 97% (active) in assay [5] (setting [8]); 94.4% (active) in assay [5] (at 50.0 µM); 7% in assay [6] (setting [7]); 96% (active) in assay [6] (setting [8]); 94.5% (active) in assay [6] (at 50.0 µM).
Turning to `O=C(Oc1cc(Cl)c(Cl)cc1Cl)c1ccco1`, the growth inhibition in assay [1] (setting [7]) is 0%; in assay [1] (setting [8]) it was -1%; in assay [1] (at 50.0 µM), -1.8%; in assay [2] (setting [7]) it was 4%; in assay [2] (setting [8]) it was 5%; in assay [2] (at 50.0 µM), -5.4%. Moreover, the growth inhibition was 0% in assay [3] (setting [7]); -3% in assay [3] (setting [8]); 23.9% in assay [3] (at 50.0 µM); 3% in assay [4] (setting [7]); -5% in assay [4] (setting [8]); -10.2% in assay [4] (at 50.0 µM). Besides, the growth inhibition in assay [5] (setting [7]) was 30%; in assay [5] (setting [8]) it was 18%; in assay [5] (at 50.0 µM), 84.8% (active); in assay [6] (setting [7]) it was 1%; in assay [6] (setting [8]) it was -4%; in assay [6] (at 50.0 µM), -0.9%.
For the compound `CCCCCCCCCCCCCCNCCN`, the growth inhibition in assay [1] (setting [7]) is 23%; in assay [1] (setting [8]), 29%; in assay [1] (at 50.0 µM), 88.1% (active); in assay [2] (setting [7]), 46%; in assay [2] (setting [8]), 33%; in assay [2] (at 50.0 µM), 91% (active). In addition, the growth inhibition in assay [3] (setting [7]) is 53%; in assay [3] (setting [8]), 97% (active); in assay [3] (at 50.0 µM), 92.5% (active); in assay [4] (setting [7]) it was 27%; in assay [4] (setting [8]), 97% (active); in assay [4] (at 50.0 µM), 88.7% (active). Also, the growth inhibition is 84% (active) in assay [5] (setting [7]); 96% (active) in assay [5] (setting [8]); 89.5% (active) in assay [5] (at 50.0 µM); 25% in assay [6] (setting [7]); 29% in assay [6] (setting [8]); 88.5% (active) in assay [6] (at 50.0 µM).
Turning to `O=C(CNc1cccc([N+](=O)[O-])c1)Nn1c(-c2ccccc2)nc2ccccc2c1=O`, the growth inhibition in assay [1] (setting [7]) is 2%; in assay [1] (setting [8]) it was 30%; in assay [1] (at 50.0 µM) it was 55.5%; in assay [2] (setting [7]), -3%; in assay [2] (setting [8]), 17%; in assay [2] (at 50.0 µM) it was 18.4%. Moreover, the growth inhibition in assay [3] (setting [7]) is 3%; in assay [3] (setting [8]) it was 21%; in assay [3] (at 50.0 µM), 62.7%; in assay [4] (setting [7]), 12%; in assay [4] (setting [8]), 35%; in assay [4] (at 50.0 µM) it was 38.6%. In addition, the growth inhibition was -18% in assay [5] (setting [7]); 9% in assay [5] (setting [8]); 54.6% in assay [5] (at 50.0 µM); 7% in assay [6] (setting [7]); 41% in assay [6] (setting [8]); 76.7% (active) in assay [6] (at 50.0 µM).
